Sampled rows, rich in hits. Any-hit rate of the full collection: about 31%.
CYP2C19 inh: human CYP2C19 inhibition | CYP2C19 Supersomes, luciferin-H EGE luminescence, 30 min | inhibition, % at 5 µM | 96,000 compounds, 21% hits | P33261;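 active means CYP2C19 inhibition above a set limit at 5 µM in the primary screen, cut at about 50% in these data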;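 further: plate controls were negative control wells for no effect and 2.5 mM tranylcypromine positive control for full effect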
CYP2C19 activ: cytochrome P450 2C19 (human) activation. P33261. recombinant CYP2C19, luciferin-H EGE luminescence; active compounds read high; 0 = fully inhibited enzyme, 1 = untreated enzyme. activation factor at 5 µM. 96,000 tested, under 10 active;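 active means activation factor of at least 2 at 5 µM in the primary screen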;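 further: 0 = wells with 2.5 mM tranylcypromine and 1 = vehicle-only wells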
PLAP activator: activators of human placental alkaline phosphatase; AID 696; purified PLAP enzyme, luminescent substrate read-out; active compounds read high; activation fold at 20 µM; P05187; 96,000 compounds, 1.2% hits; in the data active means activation fold above about 2
CYP2C9 activ: increases human cytochrome P450 2C9 activity; P11712; recombinant CYP2C9, luciferin-H conversion, luminescence; active compounds read high; factor 1 = untreated enzyme, 0 = blocked; activation factor at 5 µM; 96,000 compounds, 1.4% hits; AID 1024;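 active means activation factor of 2 or more for CYP2C9 at a 5 µM dose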;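 further: 0 = sulfaphenazole-blocked wells and 1 = vehicle-only wells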
Target sequence (P11712 whole entry, looked up): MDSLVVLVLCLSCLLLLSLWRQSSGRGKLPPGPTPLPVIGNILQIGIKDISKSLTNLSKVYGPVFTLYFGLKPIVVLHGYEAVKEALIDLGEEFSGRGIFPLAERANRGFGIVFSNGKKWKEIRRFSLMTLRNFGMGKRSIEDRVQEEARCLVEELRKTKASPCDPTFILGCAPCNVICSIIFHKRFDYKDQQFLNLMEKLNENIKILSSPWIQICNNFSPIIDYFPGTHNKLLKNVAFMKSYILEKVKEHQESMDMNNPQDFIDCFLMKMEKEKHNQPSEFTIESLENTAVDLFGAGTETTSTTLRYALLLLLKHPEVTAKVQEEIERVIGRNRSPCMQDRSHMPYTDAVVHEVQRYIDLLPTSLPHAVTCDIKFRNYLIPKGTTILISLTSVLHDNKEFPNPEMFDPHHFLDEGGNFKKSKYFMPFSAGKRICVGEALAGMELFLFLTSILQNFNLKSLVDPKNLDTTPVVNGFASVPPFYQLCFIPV
CYP2C9 inhib: blocks human cytochrome P450 2C9; CYP2C9 Supersomes, luciferin-H conversion, luminescence; inhibition, % at 5 µM; 96,000 compounds, 20% hits;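 active means blocking of liver enzyme CYP2C9 beyond about 50% at 5 µM, limit read from the data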
The depositor's hits bear a star.

For O=C(CN1C(=O)COc2ccccc21)N(Cc1cccnc1)Cc1ccccc1F the results were CYP2C19 inh 40, CYP2C19 activ 0.6, PLAP activator 0.9, CYP2C9 activ 0.5 and CYP2C9 inhib 54*.
For CCN(CC(=O)NC1CCCCCC1)S(=O)(=O)c1ccccc1 the results were CYP2C19 inh 28, CYP2C19 activ 0.7, PLAP activator 0.9, CYP2C9 activ 0.8 and CYP2C9 inhib 21.
`COC(=O)c1cc(=O)n2c(-c3ccc(OC)cc3)csc2n1` gave CYP2C19 inh -16, CYP2C19 activ 1.2, PLAP activator 1, CYP2C9 activ 1.1 and CYP2C9 inhib -12.
COc1cccc(C2C=C(c3ccc(OC)cc3OC)Nc3nnnn32)c1 (centres undefined) was read as CYP2C19 inh 58*, CYP2C19 activ 0.4, PLAP activator 1.4, CYP2C9 activ 0.2 and CYP2C9 inhib 77*.
For O=c1cc(N2CCc3ccccc32)[nH]c(=O)n1Cc1ccc(F)cc1 the results were CYP2C19 inh 11, CYP2C19 activ 0.9, PLAP activator 1.1, CYP2C9 activ 0.9 and CYP2C9 inhib 14.
Screening CC1(C)Cc2nc3sc4c(SCC(=O)NCc5ccccc5)ncnc4c3cc2CO1 returned CYP2C19 inh 83*, CYP2C19 activ 0.2, PLAP activator 0.9, CYP2C9 activ 0.3 and CYP2C9 inhib 73*.
CCOC(=O)C(C)N1N=C(/C=C/c2ccc(OC)cc2)CCC1=O (centres undefined) was read as CYP2C19 inh 19, CYP2C19 activ 0.8, PLAP activator 1.3, CYP2C9 activ 0.7 and CYP2C9 inhib 32.
For COc1cc(OC)cc(C(=O)Nc2ccccc2NC(C)=O)c1 the results were CYP2C19 inh 35, CYP2C19 activ 0.7, PLAP activator 1.1, CYP2C9 activ 0.7 and CYP2C9 inhib 26.
CCOC(=O)N1CCC(NC(=O)CCc2nc(-c3ccc(C)cc3)no2)CC1 was read as CYP2C19 inh 41, CYP2C19 activ 0.6, PLAP activator 1.8, CYP2C9 activ 0.3 and CYP2C9 inhib 73*.
`O=C1c2ccccc2C(=O)C1c1nccc2ccccc12` gave CYP2C19 inh 45, CYP2C19 activ 0.5, PLAP activator 0.8, CYP2C9 activ 0.4 and CYP2C9 inhib 58*.
Screening CCn1c(-c2cc(-c3cccc(OC)c3)nc3ccccc23)n[nH]c1=S returned CYP2C19 inh -11, CYP2C19 activ 1.1, CYP2C9 activ 0.1 and CYP2C9 inhib 91*.
`Cc1csc(NC(=O)CCC(=O)N(CC(=O)NC2CCCC2)Cc2ccco2)n1` gave CYP2C19 inh -4, CYP2C19 activ 1, PLAP activator 1.2, CYP2C9 activ 1 and CYP2C9 inhib 0.
CCC(C)(NC(=O)CNC(C)=O)C(=O)NC1CCCCC1 (centres undefined) was read as CYP2C19 inh -1, CYP2C19 activ 1, PLAP activator 0.8, CYP2C9 activ 1.2 and CYP2C9 inhib -18.
Screening CCNC(=S)NNC(=O)c1cc(-c2cc(C)ccc2C)nc2ccccc12 returned CYP2C19 inh 26, CYP2C19 activ 0.7, PLAP activator 1.8, CYP2C9 activ 0.3 and CYP2C9 inhib 66*.
`Cc1ccc(-c2nnc(CSc3nncn3N)o2)cc1` gave CYP2C19 inh 15, CYP2C19 activ 0.9, PLAP activator 1, CYP2C9 activ 1.1 and CYP2C9 inhib -8.
For O=C(CCCCn1c(=O)c2ccccc2n(CC(=O)Nc2cccc(F)c2)c1=O)NCc1ccco1 the results were CYP2C19 inh 20, CYP2C19 activ 0.8, PLAP activator 1, CYP2C9 activ 0.3 and CYP2C9 inhib 75*.
Screening CCOc1ccc(C2Nc3ccc4ccccc4c3-c3c2c(=O)oc2ccccc32)cc1 (centres undefined) returned CYP2C19 inh 52*, CYP2C19 activ 0.5, PLAP activator 1.7, CYP2C9 activ 0.2 and CYP2C9 inhib 84*.
Screening COc1ccc(CCNC(=O)c2nnn(-c3cccc(C)c3)c2N)cc1OC returned CYP2C19 inh 8, CYP2C19 activ 0.9, PLAP activator 1.6, CYP2C9 activ 0.3 and CYP2C9 inhib 68*.
`N#CC1=C(N)OC2=C(C(=O)CCC2)C12CCN(C(=O)OCc1ccccc1)CC2` gave CYP2C19 inh 99*, CYP2C19 activ 0, PLAP activator 1.4, CYP2C9 activ 0.3 and CYP2C9 inhib 66*.
Screening Cc1ccc2c(CC(=O)N3CCN(S(=O)(=O)c4ccc5c(c4)OCCO5)CC3)coc2c1 returned CYP2C19 inh 41, CYP2C19 activ 0.6, PLAP activator 1, CYP2C9 activ 0.3 and CYP2C9 inhib 72*.
For CC(NS(=O)(=O)c1ccc(OCC(=O)N2CCOCC2)c(Cl)c1)c1ccccc1 (centres undefined) the results were CYP2C19 inh 49, CYP2C19 activ 0.5, PLAP activator 1.7, CYP2C9 activ 0.4 and CYP2C9 inhib 64*.
For O=C(c1ccccc1Cl)N1N=C(c2ccc(Br)cc2)CC1c1nc2ccccc2[nH]1 (centres undefined) the results were CYP2C19 inh 50*, CYP2C19 activ 0.5, PLAP activator 0.9, CYP2C9 activ 0.3 and CYP2C9 inhib 67*.
For Cc1oc(-c2ccccc2F)nc1CS(=O)CC(=O)NCc1cccs1 (centres undefined) the results were CYP2C19 inh 53*, CYP2C19 activ 0.5, PLAP activator 1.7, CYP2C9 activ 0.4 and CYP2C9 inhib 63*.
`Cn1c(SCC(=O)c2ccccc2F)nnc1C1CC1` gave CYP2C19 inh 11, CYP2C19 activ 0.9, PLAP activator 1, CYP2C9 activ 1 and CYP2C9 inhib 2.
`CCCc1nnc(SCC(=O)N2C(C)CCCC2C)n1CC1CCCO1` (centres undefined) gave CYP2C19 inh 18, CYP2C19 activ 0.8, PLAP activator 1.1, CYP2C9 activ 1 and CYP2C9 inhib -1.
`Cn1c(=O)c(NCCO)c2c3c(cccc31)C(=O)c1ccccc1-2` gave CYP2C19 inh 20, CYP2C19 activ 0.8, PLAP activator 0.9, CYP2C9 activ 0.5 and CYP2C9 inhib 45.
CCN(CC)S(=O)(=O)c1ccc(-c2nnc3sc4cccc(C)c4n23)cc1 was read as CYP2C19 inh 72*, CYP2C19 activ 0.3, PLAP activator 1.6, CYP2C9 activ 0.2 and CYP2C9 inhib 78*.
COc1cc2c(C#N)c(N3CCN(C)CC3)nc(N)c2c(N)n1 was read as CYP2C19 inh -7, CYP2C19 activ 1.1, PLAP activator 1.1, CYP2C9 activ 0.8 and CYP2C9 inhib 23.
`O=C(COc1ccc(F)cc1Br)NCc1ccccn1` gave CYP2C19 inh 59*, CYP2C19 activ 0.4, PLAP activator 1.1, CYP2C9 activ 1 and CYP2C9 inhib 2.
`O=S(=O)(NCc1ccccc1)c1ccc(S(=O)(=O)N(Cc2ccccn2)Cc2ccco2)cc1` gave CYP2C19 inh 6, CYP2C19 activ 0.9, PLAP activator 0.8, CYP2C9 activ 0.9 and CYP2C9 inhib 13.
`O=C(CSc1nnc(-c2ccc(Cl)cc2)n1Cc1ccco1)Nc1ccc2c(c1)OCCO2` gave CYP2C19 inh 27, CYP2C19 activ 0.7, PLAP activator 0.8, CYP2C9 activ 0.8 and CYP2C9 inhib 24.
Screening COCCn1nnnc1C(c1ccc(OC)cc1OC)N1CCN(c2ccccc2)CC1 (centres undefined) returned CYP2C19 inh 50, CYP2C19 activ 0.5, PLAP activator 1.5, CYP2C9 activ 0.8 and CYP2C9 inhib 21.
`O=C(CN(Cc1ccc(F)cc1)S(=O)(=O)c1ccccc1)N1CCCCC1` gave CYP2C19 inh 65*, CYP2C19 activ 0.3, PLAP activator 1.8, CYP2C9 activ 0.5 and CYP2C9 inhib 45.
